Laboratory results from ChEMBL document CHEMBL4888484, “Replenishing the malaria drug discovery pipeline: Screening and hit evaluation of the MMV Hit Generation Library 1 (HGL1) against asexual blood stage Plasmodium falciparum ,using a nano luciferase reporter read-out” (2022).
Screen size: about 150,000 compounds; about 540 (0.36%) showed an effect of 50% or more. Many of the other results were omitted from the sample, so strong results are more common in it than they were.

Each molecule was assayed on Plasmodium falciparum (assay: Primary screen in NF54 nanoGlo assay, in single point, at 2uM, 72h; a lower Z score goes with more inhibition). Conditions: timepoint 72 hour.
Format: functional, Erythrocyte

Row | SMILES | % Inhibition [%] | Z score
1 | Cc1ccccc1-n1c(=O)c2sccc2n(CC(=O)Nc2ccc(N(C)C)cc2)c1=O | 2 | -0.2
2 | COc1ccc2c(/C=C/c3cc[n+](C)cc3)cn(Cc3ccccc3)c2c1 | 68 | -6.36
3 | COc1ccc(S(=O)(=O)N2CCOC[C@H](Oc3ccccc3)C2)cc1 | 31 | -3.47
4 | CCOc1ccc(CN2CCC[C@@](F)(C(=O)N3CCOCC3)C2)cc1OC | -11 | 0.93
5 | O=C(Nc1ccc(N2CCOCC2)cc1)[C@H]1CCN(c2cn[nH]c(=O)c2)C1 | -14 | 1.91
6 | O[C@@H](CN1CCC(c2ccn[nH]2)CC1)C(F)(F)F | 27 | -3.09
7 | NS(=O)(=O)c1ccc(CCNc2nc(-c3ccccc3)nc3ccccc23)cc1 | 39 | 0.27
8 | Cc1onc(-c2ccccn2)c1C(=O)NC1CCCCC1 | 12 | -2.28
9 | C[C@H]1CCC[C@@H](NCCc2ccccc2)CCC/C=C/c2cc(O)cc(O)c2C(=O)O1 | 73 | -6.47
10 | CN1CCCC[C@@H]1CNC(=O)c1ccc2nc(-c3ccc(F)cc3)cn2c1 | -5 | 0.91
11 | CCOc1cc(CNc2ccc3c(c2)OCO3)ccc1OC | -1 | 0.26
12 | CC(NC(=O)N(C)CC1CCCO1)c1ccc(N2CCOCC2)cc1 (stereo unspecified) | -3 | 0.42
13 | CCOc1ccc(C2c3[nH]c4ccccc4c3C[C@H]3C(=O)N(C4CCCCCCC4)CC(=O)N23)cc1OC (stereo partly specified) | 12 | -1.52
14 | CCOc1ccc(S(=O)(=O)N[C@H]2CC[C@@H](CC(=O)O)C2)c(C)c1 | -1 | 0.16
15 | NC1CC(c2cc(NCc3cccnc3)nc(C3CC3)n2)C1 (stereo unspecified) | 15 | -2.04
16 | O=C1NCCCOc2cccc(c2)[C@H]2c3ccc(cc3CCN2C(=O)CCN2CCOCC2)Oc2ccc(O)c1c2 | 39 | -8.79
17 | COc1ccc(CC(=O)N[C@H]2CCOC2)cc1OC | -1 | 0.14
18 | O=C(Nc1cccc(CNc2nc3ccccc3o2)c1)c1ccccn1 | -13 | 1.61
19 | Cc1cnc(=O)n(CC(=O)N2CCN(c3ccccc3F)CC2)c1 | -1 | 0.07
20 | COc1cccc(CNS(=O)(=O)c2cc(-c3c(C)nn4c3NC(=O)CCC4=O)ccc2OC)c1 | 2 | -0.21
21 | COC[C@H]1CCCN1C[C@@H]1OC[C@H](NC(=O)c2ccc(C#N)cc2)[C@H]1O | 9 | -1.07
22 | CC(C)C(=O)N1CCN(c2ccc(Br)cc2)C(=O)[C@@H]1C | -12 | 1.14
23 | CCc1nc2cc(N3CCC(C(=O)Nc4ccc5c(c4)OCO5)CC3)cnc2nc1CC | 73 | -0.75
24 | COc1ccc(-c2cc3n(n2)C[C@@](C)(C(=O)NCc2ccccc2OC)N(c2cc(C)cc(C)c2)C3=O)cc1 | 9 | -1.43
25 | Cc1cccc(NCc2ccc(N3N=C(c4ccccc4)C[C@H]3c3ccccc3)cc2)c1 | -1 | 0.11

Row | SMILES | % Inhibition [%] | Z score
26 | COc1ccccc1COC(=O)Nc1c(C)nn(C)c1Cl | 2 | -0.32
27 | c1cc(-c2nc3ccccc3o2)cc(-c2nc3ccccc3o2)c1 | -13 | 2.52
28 | FC(F)[C@H](NCc1nnc(C2CC2)s1)c1ccccc1 | 2 | -0.43
29 | Cc1cc2c(NC(=O)N(Cc3ccsc3)CC(C)C)cccc2nn1 | -6 | 1.12
30 | Cc1ccncc1C(=O)N1CCC(CCn2c(C)cnc2C2CC2)CC1 | -3 | 0.37
31 | O=C(O)[C@H]1CCCN(C2CCN(Cc3ccccc3)CC2)C1 | -13 | 1.5
32 | Cc1ccccc1S(=O)(=O)N1CCN(c2c(C)n(-c3ccccc3)c(=O)n(C)c2=O)CC1 | 36 | -0.1
33 | CC1(C)C(NCC(O)COc2ccc(F)c(F)c2)[C@@H]2CCC[C@@H]21 (stereo partly specified) | 61 | -6.95
34 | C[C@H]1CCN(C(=O)c2cccc3c2CCCN3)[C@@H](C)C1 | 12 | -1.41
35 | O=C(CN(CC1CCCO1)C(=O)C1CC1(Cl)Cl)N1CCCC1 (stereo unspecified) | -19 | 1.85
36 | CN1CCCN(c2ccc(NC(=O)c3nn(-c4ccccc4)c(=O)c4ccccc34)cc2F)CC1 | 82 | -6.28
37 | CCO[C@H]1CN(C(=O)Cc2nc(C)sc2C)C[C@@H]1O | 0 | 0.05
38 | Cc1ccc(S(=O)(=O)c2cn(CC(=O)Nc3ccc(C)c(C)c3)c3nc(C)ccc3c2=O)cc1 | -12 | 1.24
39 | C[C@@H](CO)N(C)S(=O)(=O)[C@H]1C[C@@H]1c1ccc(Br)cc1 | 1 | -0.19
40 | CCc1nc(C)c(C(=O)N(C)Cc2csc(-c3ccccc3)n2)s1 | -4 | 0.61
41 | N#Cc1ncn(C[C@H]2CCC3(CCCCC3)O2)c1C#N | -10 | 1.82
42 | Cc1cc(C)nc(-n2nc(C)c(CCc3ccccc3)c2O)n1 | 32 | -3.67
43 | O=C(NCCN1CCC[C@H](CO)C1)c1cccc(-c2ccc3occc3c2)c1 | -3 | 0.37
44 | O=C1Nc2ccc(F)cc2C12CCNC2c1ccc2c(c1)OCCO2 (stereo unspecified) | 31 | -3.54
45 | CN(C)c1ccccc1NC(=O)N[C@H]1CCS(=O)(=O)C1 | -11 | 1.66
46 | Cc1nnc(OC2Cc3ccccc3C2)s1 | -7 | 1.07
47 | Cc1n[nH]c(C)c1CCCN(C)C(=O)c1cn2cccnc2n1 | 4 | -0.72
48 | NC(=O)N1CCCC(C(=O)N2CCCC2c2ccc(F)c(F)c2)C1 (stereo unspecified) | 0 | 0.02
49 | CC(C)(C)n1nc2nc(N3CCCC3)nc(-c3ccc(F)c(Cl)c3)c2c1N | -2 | 0.26
50 | CCn1ccc(C(=O)N2CCc3cc4ccc3[C@@H]2c2cccc(c2)OCCCNC(=O)c2cc(ccc2O)O4)cc1=O | 7 | -1.26

Row | SMILES | % Inhibition [%] | Z score
51 | CCN(C(=O)c1cc(N)ccc1Cl)C(C)C | 6 | -0.81
52 | O=C(N[C@H]1CCS(=O)(=O)C1)c1cccc(Oc2cccc(C(F)(F)F)c2)c1 | -25 | 2.94
53 | CCc1ccc(/C=C/c2c[nH]c3ccccc23)[n+](CC)c1 | 93 | -8.52
54 | Cc1ccc(-c2nc(CC(=O)N3CCC(C(C)(C)C)C(O)C3)cs2)o1 (stereo unspecified) | -3 | 0.35
55 | Cn1c(C(=O)N2CC[C@H](N)C2)ccc1-c1ccccc1Br | 0 | 0.05
56 | CCC(CC)C(=O)Nc1cc(C2CC2)nn1-c1nc(-c2ccccc2)cc(=O)[nH]1 | 69 | -9.47
57 | O=C(Cn1cnnn1)NCc1ccc2c(c1)CCC2 | -44 | 5.16
58 | CCC(C)(CC)[C@@](O)(C#CC[N+]1(Cc2ccccc2Cl)CCCCC1)c1ccccc1 | 39 | -4.45
59 | O=C1c2cc(Nc3ccccc3)c3c4c(cc(Nc5ccccc5)c(c24)C(=O)N1c1ccccc1)C(=O)N(c1ccccc1)C3=O | 3 | -0.42
60 | CCc1cc(=O)[nH]c(-n2nc(C3CC3)cc2NC(=O)C2CCCCC2)n1 | 86 | -14.68
61 | Cc1[nH]c(CN2CCC[C@H](c3ncc[nH]3)C2)cc1C#N | -1 | 0.23
62 | CC(=O)c1ccc(S(=O)(=O)NC2(C(F)(F)F)CCOCC2)cc1 | -12 | 1.89
63 | Cc1nnc(-c2ccco2)c2cn(-c3ccc(Cl)cc3)nc12 | 69 | 1
64 | O=C(CC(F)(F)F)N1CCC[C@H](Oc2ncccn2)C1 | 14 | -1.95
65 | Cc1ccc2nc(-c3cnoc3C)cn2c1 | 0 | 0.04
66 | CN1CC[C@H](N(C)C(=O)c2ccc(-c3ccc4c(=O)[nH]ccc4c3)cc2)C1 | -4 | 0.47
67 | Oc1cc(-c2ccc(F)cc2)nn1-c1nc2ccccc2[nH]1 | 36 | -4.09
68 | Cc1ccc2c(C(=O)N3CCCCC3)cc(-c3cncnc3)nc2c1C | 3 | -0.37
69 | c1ccc2c(c1)CCCC2N1CCCC(Cn2cncn2)C1 (stereo unspecified) | -9 | 1.31
70 | COc1ccc(-c2cncc(CN3CCCC3)c2)cc1OC | -9 | 1.71
71 | Cc1cccc(NC(=O)CN2CC(=O)NC[C@H]2c2ccccc2)c1C | -6 | 0.77
72 | Cc1noc(Cl)c1CC(=O)N1CCCC(C)(C)CC1 | 44 | -6.85
73 | Cc1ccc2c(c1)c1c(n2S(=O)(=O)c2ccc(C(C)(C)C)cc2)CCCN(C)C1 | 67 | -13.88
